A short description of assay [1]: qHTS assay for small molecule agonists of the p53 signaling pathway - cell viability (AID 651633; calls by dose curve; also: nearly all actives have a fitted effect of over 30% in size; also: potency is read from the fitted curve at half-maximal effect). Put shortly:
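Viability counter-read: CellTiter-Glo luminescence (30 min, room temperature) in the same p53RE-bla plates. These plates had been exposed to compounds for 16 h at 37 C.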

Assay [2] can be described thus: qHTS assay for small molecules that induce genotoxicity in human embryonic kidney cells expressing luciferase-tagged ATAD5 - cell viability (AID 651634; calls by dose curve; also: nearly all actives have a fitted effect of over 25% in size; also: potency is read from the fitted curve at half-maximal effect). The procedure, abridged:
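After 15.5 hr incubation with compound at 37C, 5% CO2, HEK293T ATAD5-luciferase cells received CellTiter-Fluor reagent; fluorescence intensity was quantified following 30 min at 37C.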
On the technique in general: In qHTS, concentration-response curves come from the screen itself.

Assay [3] can be described thus: qHTS assay for small molecule disruptors of the mitochondrial membrane potential - cell viability (AID 720634; calls by dose curve; also: nearly all actives have a fitted effect of over 20% in size; also: potency is read from the fitted curve at half-maximal effect). Put shortly:
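ATP-based luminescent viability readout (CellTiter-Glo, 30 min, room temperature) in HepG2 cells multiplexed with the m-MPI membrane potential dye; compound exposure lasted 1 hr at 37 C.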

Assay [4] in a line: qHTS assay to test for compound auto fluorescence at 590 nm (red) in HepG2 cells (AID 720674). Put shortly: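 We screened compounds on adherent HepG2 cells, incubating them for an hour at 37 C in 5% CO2 before reading emission at 590 nm under 540 nm excitation; values reflect equivalence to Rose Bengal sodium fluorescence.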
Assay [5] is described as follows: qHTS assay to test for compound auto fluorescence at 535 nm (green) in HepG2 cells (AID 720675). Also: potency is read from the fitted curve at half-maximal effect.
A short description of assay [6]: qHTS assay to test for compound auto fluorescence at 460 nm (blue) in HEK293 cells (AID 720678). Put shortly:
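After cell attachment (4-5 hr, 37C), compounds were pinned onto HEK293 monolayers in 10% dialyzed FBS medium. The blue channel (405/460 nm) was read following overnight culture. Equivalency was calculated against triamterene.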

Assay [7] in a line: qHTS assay to test for compound auto fluorescence at 590 nm (red) in HEK293 cells (AID 720679). Put shortly: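 Plates of HEK293 cells (10% dialyzed FBS) are treated with 23 nL compound or DMSO vehicle after a 4-5 hr attachment period, incubated overnight at 37C, and read for red fluorescence at 540/590nm.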
Assay [8] is described as follows: qHTS assay to test for compound auto fluorescence at 535 nm (green) in HEK293 cells (AID 720680).
The nature of assay [9]: qHTS assay to test for compound auto fluorescence at 460 nm (blue) in HEK293 cell free culture (AID 720681). The procedure, abridged:
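Blue fluorescence (Ex 405/Em 460 nm, triamterene-equivalent) was read immediately after pin transfer of compound or DMSO into medium (DMEM, 10% FBS) without cells.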

Assay [10] is described as follows: qHTS assay to test for compound auto fluorescence at 535 nm (green) in HEK293 cell free culture (AID 720682). The procedure, abridged: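 Using fluorescein as calibrant, autofluorescence was quantified at 485/535 nm in cell-free DMEM containing 10% FBS after pintool addition of compound or vehicle.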
A short description of assay [11]: qHTS assay to test for compound auto fluorescence at 590 nm (red) in HEK293 cell free culture (AID 720683). The procedure, abridged: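 Red-channel autofluorescence of compounds in culture medium (DMEM, 10% FBS), no cells, measured at 540/590 nm. Rose Bengal sodium is the reference fluorophore for equivalence.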
Assay [12] in a line: qHTS assay to test for compound auto fluorescence at 590 nm (red) in HepG2 cell free culture (AID 720684). The procedure, abridged:
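No cells present: MEM + 10% FBS only. Compound pinned in, red label read (540/590 nm). Activity = fluorescence equivalent to Rose Bengal sodium.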

A short description of assay [13]: qHTS assay to test for compound auto fluorescence at 460 nm (blue) in HepG2 cell free culture (AID 720685). Put shortly:
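Cell-free plates of MEM plus 10% FBS received 23 nL compound or DMSO vehicle; blue-channel (405/460 nm) intensity scored against triamterene as reference fluorophore.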

The nature of assay [14]: qHTS assay to test for compound auto fluorescence at 535 nm (green) in HepG2 cell free culture (AID 720686).
A short description of assay [15]: qHTS assay to test for compound auto fluorescence at 460 nm (blue) in HepG2 cells (AID 720687). The procedure, abridged: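 Blue-channel autofluorescence (Ex/Em 405/460 nm, triamterene-equivalent) was measured after 1 hr compound exposure at 37 C, 5% CO2. Cells were HepG2, plated overnight at 37 C in MEM plus 10% FBS.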
Assay [16] in a line: qHTS assay for small molecules that induce genotoxicity in human embryonic kidney cells expressing luciferase-tagged ATAD5 (AID 651632). Also: nearly all actives have a fitted effect of over 15% in size. Also: potency is read from the fitted curve at half-maximal effect. Put shortly:
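Quantitative HTS in HEK293T expressing luciferase-tagged ATAD5, whose levels rise upon DNA damage. Exposure ran 16 hr at 37C and 5% CO2, with luminescence read 30 min after Amplite addition at room temperature.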

A short description of assay [17]: qHTS assay for small molecule disruptors of the mitochondrial membrane potential (AID 720635). Also: potency is read from the fitted curve at half-maximal effect. The procedure, abridged: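 Mitochondrial membrane potential tracked with Mito-MPS dye, red aggregates (ex 540/em 590 nm) against green monomers (ex 490/em 535 nm). Compound treatment 1 hr at 37C, dye 30 min in HepG2.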
Assay [18] concerns the target Glucocorticoid receptor (Homo sapiens) (UniProt P04150). Kind of assay: qHTS assay to identify small molecule agonists of the glucocorticoid receptor (GR) signaling pathway (AID 720691; active = well fitted activation curve with a large enough effect in the signal ratio in the repeat runs, not every such curve was filed as active; inconclusive = weak or mixed curves, or effect the other way; inactive = no such curve, though single readings can be large or run the other way; the % refers to the signal ratio; also: potency is read from the fitted curve at half-maximal effect). To be noted: GR-bla HeLa, beta-lactamase reporter ratio, 18 h; activation: at 62.4 µM (top of the series). Put shortly:
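Cells: GR-bla HeLa, endogenous GR with stably integrated GRE-beta-lactamase reporter. Treatment 18 h, 37 C, compounds delivered in DMSO. Detection via LiveBLAzer B/G FRET substrate, 2 h RT, fluorescence intensity.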

Results on seven molecules are retold here after PubChem BioAssay (Tox21).

Where “and” joins values, the source holds several entries; their conditions need not be identical. Equal values may be shown once. Calls of active or inactive are those of the source. Unless noted, calls follow the shape of the dose curve; as a rule, active = well fitted curve in the direction sought with a large enough effect in the repeat runs; inconclusive = weak or mixed curves; inactive = no such curve, though single readings can be large; an effect the other way counts as inactive or inconclusive.

Glucocorticoid receptor (Homo sapiens), sequence (P04150 whole entry, looked up): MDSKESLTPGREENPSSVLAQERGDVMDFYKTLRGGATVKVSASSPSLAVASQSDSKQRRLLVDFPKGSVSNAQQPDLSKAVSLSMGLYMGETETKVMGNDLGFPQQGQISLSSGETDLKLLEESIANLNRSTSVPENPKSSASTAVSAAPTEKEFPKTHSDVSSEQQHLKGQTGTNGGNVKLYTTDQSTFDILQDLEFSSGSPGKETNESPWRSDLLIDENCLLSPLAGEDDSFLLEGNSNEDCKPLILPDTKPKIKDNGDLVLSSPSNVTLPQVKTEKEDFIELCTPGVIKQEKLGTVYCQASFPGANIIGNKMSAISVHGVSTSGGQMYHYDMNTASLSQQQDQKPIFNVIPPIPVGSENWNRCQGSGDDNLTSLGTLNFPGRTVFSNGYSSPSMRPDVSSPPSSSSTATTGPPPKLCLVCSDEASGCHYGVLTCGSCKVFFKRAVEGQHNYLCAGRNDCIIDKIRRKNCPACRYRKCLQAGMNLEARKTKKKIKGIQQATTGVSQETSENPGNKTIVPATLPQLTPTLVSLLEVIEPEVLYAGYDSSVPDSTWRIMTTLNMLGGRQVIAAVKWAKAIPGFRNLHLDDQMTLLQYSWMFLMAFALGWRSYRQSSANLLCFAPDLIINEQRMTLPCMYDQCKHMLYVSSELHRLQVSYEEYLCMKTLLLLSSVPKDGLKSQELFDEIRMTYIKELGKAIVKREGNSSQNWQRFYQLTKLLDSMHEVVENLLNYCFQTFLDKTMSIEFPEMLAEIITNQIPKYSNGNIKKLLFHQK

As to `CCCCCCCCCC[N+](C)(CCCCCCCCCC)CCC[Si](OC)(OC)OC`, the Potency in assay [1] is 48.6 µM (active); in assay [2], 48.6 µM (active); in [3] it was 54.5 µM (active). The outcome in assay [4], in assay [7], in assay [8], in [10], in assay [11] and in assay [12] was inactive. Moreover, the Potency entry in assay [5], in [6], in assay [9], in assay [13], in [14] and in [15] was “inactive” each time.

For `Oc1ccc(Cl)cc1C1CCCC1`, the Potency result in [16], in assay [1], in assay [2], in [5], in [6] and in assay [9] was “inactive” in each case. Moreover, the Potency result in [13], in [14] and in assay [15] was “inactive” in each case. For the same molecule, the Potency in [17] is 3.86 µM (active). The outcome in assay [4], in assay [7], in [8], in assay [10], in assay [11] and in assay [12] was inactive.

On to `Cc1cc(F)ccc1-c1cc(N2CC[C@@H](O)[C@H]2CO)ncc1N(C)C(=O)C(C)(C)c1cc(C(F)(F)F)cc(C(F)(F)F)c1`, for which the Potency result in [16], in [5], in assay [6], in assay [9], in assay [13] and in assay [14] was “inactive” in each case. For the same molecule, in [15], the Potency entry was “inactive”. Also, the Potency in [1] is 19 µM (active); in assay [2] it was 47.8 µM (active); in [17] it was 21.4 µM (active). In addition, the outcome in [4], in [7], in [8], in assay [10], in assay [11] and in assay [12] was inactive.

On to `CC(=O)[C@]1(O)Cc2c(O)c3c(c(O)c2[C@@H](O[C@H]2C[C@H](N)[C@H](O)[C@H](C)O2)C1)C(=O)c1ccccc1C3=O`, for which the Potency in [16] is 0.841 µM (active); in assay [2], 15 µM (active); in assay [17] it was 5.55 µM (active); in assay [5], 12.6 µM (active); in assay [18] it was 23.9 µM [inconclusive] (active). In addition, the Potency result in assay [3], in assay [6], in assay [9], in assay [13] and in assay [15] was “inactive” throughout. The molecule was classed as inactive in assay [4], in [7], in assay [11] and in [12].

As for `CCN1\C(=C/C=C/C=C/c2sc3ccccc3[n+]2CC)Sc2ccccc21`, the Potency result in [16], in [3], in assay [5], in [6], in [9] and in assay [13] was “inactive” in each case. Besides, the Potency result in assay [14] and in [15] was “inactive” each time. Besides, the Potency in [2] is 23.7 µM (active) and 26.6 µM (active); in [17], 33.5 nM (active) and 266 nM (active). In addition, the outcome in assay [4], in [7], in assay [8], in assay [10], in assay [11] and in assay [12] was inactive.

For the molecule `C=C1C(CCl)(CCl)C2(Cl)C(Cl)C(Cl)C1(Cl)C2(Cl)Cl` (stereo not drawn), the Potency result in assay [16], in assay [3], in [5], in [6], in assay [9] and in assay [13] was “inactive” throughout. Also, the Potency result in assay [14] and in [15] was “inactive” throughout. The Potency in assay [1] was 10.6 µM (active) and 60.4 µM (active); in assay [17], 3.76 µM (active) and 4.28 µM (active). The molecule was classed as inactive in assay [4], in assay [7], in assay [8], in assay [10], in assay [11] and in assay [12].

`CN1CCN(c2ccccc2/C=C2\SCCN(c3ccc(Cl)c(Cl)c3)C2=O)CC1`: the Potency entry in assay [16], in assay [2], in assay [5], in [6], in [9] and in [13] was “inactive” each time. Further, the Potency entry in [14] and in [15] was “inactive” in each case. The Potency in assay [1] is 61.1 µM (active). Besides, the molecule was called inactive in assay [4], in [7], in assay [8], in assay [10], in assay [11] and in assay [12].
